# Screen size: about 5,500 compounds; about 2,000 (36%) were called active. Not shown: some 18% with an inconclusive outcome. The list shows a part of the results. Values without a mark were called inactive. Cut-off read from the data, not from the text of the source: active = normalized growth mostly below about 0.91 (no sharp cut-off); inconclusive = no clear call, values can overlap the other calls; inactive = mostly above about 0.92.
# Assay: chemical genetic growth profiling, strain panel (AID 1159580);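 note: tested at 20 µM; growth read once vehicle control cultures reached saturation at 30 °C; 1 = growth at the plate median or of vehicle wells; lower values mean less growth of the strain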
# Details: S. cerevisiae deletion strains, growth OD
smiles,measurement,setting,value
C#Cc1cccc(N=Cc2cc(Cl)cc(Br)c2O)c1,normalized growth,"locus YAR019C, strain CDC15, hits give low values",0.101 (active)
same,normalized growth,"locus YBL105C, strain PKC1, hits give low values",0.0988 (active)
same,normalized growth,"locus YBR135W, strain CKS1, hits give low values",0.128 (active)
same,normalized growth,"locus YBR136W, strain MEC1, hits give low values",0.107 (active)
same,normalized growth,"locus YBR160W, strain CDC28, hits give low values",0.134 (active)
same,normalized growth,"locus YDL017W, strain CDC7, hits give low values",0.1 (active)
same,normalized growth,"locus YDL028C, strain MPS1, hits give low values",0.108 (active)
same,normalized growth,"locus YDL101C, strain DUN1, hits give low values",0.165 (active)
same,normalized growth,"locus YDL108W, strain KIN28, hits give low values",0.122 (active)
same,normalized growth,"locus YDL214C, strain PRR2, hits give low values",0.103 (active)
same,normalized growth,"locus YDR052C, strain DBF4, hits give low values",0.451 (active)
same,normalized growth,"locus YDR054C, strain cdc34, hits give low values",0.482 (active)
same,normalized growth,"locus YDR226W, strain ADK1, hits give low values",0.534 (active)
same,normalized growth,"locus YDR477W, strain SNF1, hits give low values",0.117 (active)
same,normalized growth,"locus YER123W, strain YCK3, hits give low values",0.112 (active)
same,normalized growth,"locus YER133W, strain GLC7, hits give low values",0.114 (active)
same,normalized growth,"locus YFL009W, strain cdc4, hits give low values",0.108 (active)
same,normalized growth,"locus YFL029C, strain CAK1, hits give low values",0.0962 (active)
same,normalized growth,"locus YFR003C, strain YPI1, hits give low values",0.11 (active)
same,normalized growth,"locus YFR019W, strain FAB1, hits give low values",0.107 (active)
same,normalized growth,"locus YFR028C, strain CDC14, hits give low values",0.104 (active)
same,normalized growth,"locus YGR040W, strain KSS1, hits give low values",0.13 (active)
same,normalized growth,"locus YGR052W, strain FMP48, hits give low values",0.127 (active)
same,normalized growth,"locus YGR092W, strain DBF2, hits give low values",0.114 (active)
same,normalized growth,"locus YHR030C, strain SLT2, hits give low values",0.127 (active)
same,normalized growth,"locus YHR079C, strain IRE1, hits give low values",0.125 (active)
same,normalized growth,"locus YHR082C, strain KSP1, hits give low values",0.157 (active)
same,normalized growth,"locus YHR205W, strain SCH9, hits give low values",0.021 (active)
same,normalized growth,"locus YIL147C, strain SLN1, hits give low values",0.112 (active)
same,normalized growth,"locus YJL095W, strain BCK1, hits give low values",0.135 (active)
same,normalized growth,"locus YJL128C, strain PBS2, hits give low values",0.257 (active)
same,normalized growth,"locus YJL157C, strain FAR1, hits give low values",0.0902 (active)
same,normalized growth,"locus YJR016C, strain ILV3, hits give low values",0.103 (active)
same,normalized growth,"locus YJR066W, strain TOR1 (second series), hits give low values",0.109 (active)
same,normalized growth,"locus YJR066W, strain TOR1, hits give low values",0.137 (active)
same,normalized growth,"locus YKL048C, strain ELM1, hits give low values",0.129 (active)
same,normalized growth,"locus YKL067W, strain YNK1, hits give low values",0.109 (active)
same,normalized growth,"locus YKL101W, strain HSL1, hits give low values",0.128 (active)
same,normalized growth,"locus YKL193C, strain SDS22, hits give low values",0.108 (active)
same,normalized growth,"locus YKL203C, strain TOR2, hits give low values",0.113 (active)
same,normalized growth,"locus YLR113W, strain HOG1, hits give low values",0.132 (active)
same,normalized growth,"locus YLR133W, strain CKI1, hits give low values",0.106 (active)
same,normalized growth,"locus YLR403W, strain SFP1, hits give low values",0.0146 (active)
same,normalized growth,"locus YML070W, strain DAK1, hits give low values",0.13 (active)
same,normalized growth,"locus YMR001C, strain CDC5, hits give low values",0.0999 (active)
same,normalized growth,"locus YMR205C, strain PFK2 (second series), hits give low values",0.12 (active)
same,normalized growth,"locus YMR277W, strain FCP1, hits give low values",0.108 (active)
same,normalized growth,"locus YNL006W, strain LST8, hits give low values",0.0957 (active)
same,normalized growth,"locus YNL020C, strain ARK1, hits give low values",0.11 (active)
same,normalized growth,"locus YNL161W, strain CBK1, hits give low values",0.107 (active)
same,normalized growth,"locus YNL183C, strain NPR1, hits give low values",0.156 (active)
same,normalized growth,"locus YNL207W, strain RIO2, hits give low values",0.119 (active)
same,normalized growth,"locus YNL222W, strain SSU72, hits give low values",0.095 (active)
same,normalized growth,"locus YNL307C, strain MCK1 (second series), hits give low values",0.114 (active)
same,normalized growth,"locus YOL078W, strain AVO1, hits give low values",0.104 (active)
same,normalized growth,"locus YOL136C, strain PFK27, hits give low values",0.1 (active)
same,normalized growth,"locus YOR061W, strain CKA2, hits give low values",0.115 (active)
same,normalized growth,"locus YOR119C, strain RIO1, hits give low values",0.11 (active)
same,normalized growth,"locus YOR231W, strain MKK1, hits give low values",0.119 (active)
same,normalized growth,"locus YOR329C, strain SCD5, hits give low values",0.0917 (active)
same,normalized growth,"locus YPL031C, strain PHO85, hits give low values",0.116 (active)
same,normalized growth,"locus YPL153C, strain RAD53, hits give low values",0.127 (active)
same,normalized growth,"locus YPL204W, strain HRR25, hits give low values",0.13 (active)
same,normalized growth,"locus YPL209C, strain IPL1, hits give low values",0.102 (active)
same,normalized growth,"locus YPL256C, strain CLN2, hits give low values",0.16 (active)
same,normalized growth,"locus YPR025C, strain CCL1, hits give low values",0.101 (active)
same,normalized growth,"strain NNK1, hits give low values",0.108 (active)
same,normalized growth,"strain TSCII, hits give low values",0.102 (active)
O=C(NCC1CCCCN1)c1cc(OCC(F)(F)F)ccc1OCC(F)(F)F (stereo not given),normalized growth,"locus YAL040C, strain CLN3, hits give low values",0.988
same,normalized growth,"locus YCL061C, strain MRC1 (second series), hits give low values",1
same,normalized growth,"locus YDR150W, strain NUM1, hits give low values",1.01
same,normalized growth,"locus YDR363W, strain ESC2, hits give low values",1.01
same,normalized growth,"locus YER002W, strain NOP16, hits give low values",0.987
same,normalized growth,"locus YGR229C, strain SMI1, hits give low values",1.03
same,normalized growth,"locus YNL175C, strain NOP13, hits give low values",0.989
same,normalized growth,"locus YNL197C, strain WHI3, hits give low values",0.986
same,normalized growth,"locus YNL224C, strain SQS1, hits give low values",1.04
same,normalized growth,"locus YNL322C, strain KRE1, hits give low values",0.995
same,normalized growth,"locus YOR083W, strain WHI5 (second series), hits give low values",1.01
same,normalized growth,"locus YPL241C, strain CIN2, hits give low values",0.998

# — PubChem BioAssay AID1159580 (chemical genetic matrix, 2015)
